# From the supplement of paper PMC8728848
# Shown is part of a subset that was picked to be rich in the strongest signals.
# B1: GST-Gap1 (Streptococcus parasanguinis), A1C3L5 (protein)
# chain: MFYFVPSWYNGQRQWYYDTPWWFRVKNRMTFDDSVNQVKMFLQGQEEIGLMILNYQPQLRYFLHKQNIFGIYYWSFFDDIQNITRSYTKIIHLKDLNWPEGCEFLYSPFAVVVRLKGEIFAIVNYAEDGNLHSVSFQKNGKVTKDYIFDDRGFLSSILYYDIDERPLYQDYLNINGVWQVREFLKKENDPTPILMINDFSDQTFSKKYYNGWEELIKERLAIFQNNHVENEDVFVLASDTQHNQLVSSIFKEHRKIYSFFGNRFNLENLGQDRISINDATFLVVDTEKNEELLRKTCENLVFKSIPIVRLSPFDSRLRLGHSQTVKEQIIYFHIDNIELDELYSVIAIILELMTLHLDIELRIVTFRQDFQLDLLKTWIIDFIKTNHFEDLLFKQISEGENEIEDEGEIELSRIAMECFTNENQIIKCLDTARLVIDLGIEPDLYTQIASISAGIPQINRVSSDYVIHQKNGLVISDISKLSSAIEFYFDGLFNWNEALIYAVRKMSDYTSGKILKQWKGMLKKK
# What was measured:
# Assay in all cases: glycan array binding signal (z-score within array); higher = stronger binding
# Details in all cases: glycan notation: IUPAC condensed, linker removed
# [1] = molecular target: Fuc(a1-2)Gal(b1-3)GlcNAc(b1-3)Gal(b1-4)Glc
# Outline: (§1)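 The Consortium for Functional Glycomics database supplied 3228 glycan arrays, of which those lacking an available protein sequence were dropped. The binding signal, a within-array Z-score, was averaged across arrays of the same protein sequence and across linkers. Negative scores can be read as non-binding.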
# [2] = molecular target: Fuc(a1-2)Gal(b1-3)GlcNAc(b1-3)[Gal(b1-4)GlcNAc(b1-6)]Gal(b1-4)Glc
# Outline: as §1
# [3] = molecular target: Fuc(a1-2)Gal(b1-3)[Fuc(a1-4)]GlcNAc(b1-2)Man(a1-3)[Fuc(a1-2)Gal(b1-3)[Fuc(a1-4)]GlcNAc(b1-2)Man(a1-3)]Man(b1-4)GlcNAc(b1-4)GlcNAc
# Outline: as §1
# [4] = molecular target: Fuc(a1-2)Gal(b1-4)GlcNAc(b1-3)Gal(b1-4)GlcNAc
# Outline: as §1
# [5] = molecular target: Fuc(a1-2)Gal(b1-4)[Fuc(a1-3)]GlcNAc(b1-3)GalNAc
# Outline: as §1
# Fuc(a1-2)Gal6S(b1-4)Glc = molecular target: Fuc(a1-2)Gal6S(b1-4)Glc
# Outline: as §1
# [6] = molecular target: Fuc(a1-2)Gal6S(b1-4)Glc6S
# Outline: as §1
# [7] = molecular target: Fuc(a1-2)[Gal(a1-3)]Gal(b1-3)GlcNAc
# Outline: as §1
# [8] = molecular target: Fuc(a1-2)[GalNAc(a1-3)]Gal(b1-4)[Fuc(a1-3)]GlcNAc(b1-3)GalNAc
# Outline: as §1
# [9] = molecular target: Fuc(a1-3)[GalNAc(b1-4)]GlcNAc
# Outline: as §1
# Gal(b1-3)Gal(b1-4)GlcNAc = molecular target: Gal(b1-3)Gal(b1-4)GlcNAc
# Outline: as §1
# [10] = molecular target: Gal(b1-3)Gal(b1-4)GlcNAc(b1-2)Man(a1-3)[Gal(b1-3)Gal(b1-4)GlcNAc(b1-2)Man(a1-6)]Man(b1-4)GlcNAc(b1-4)GlcNAc
# Outline: as §1
# [11] = molecular target: Gal(b1-3)GlcNAc(a1-6)Gal(b1-4)GlcNAc
# Outline: as §1
# [12] = molecular target: Gal(b1-3)GlcNAc(b1-3)Gal(b1-4)GlcNAc(b1-2)[Gal(b1-3)GlcNAc(b1-3)Gal(b1-4)GlcNAc(b1-6)]Man(a1-6)[Gal(b1-3)GlcNAc(b1-3)Gal(b1-4)GlcNAc(b1-2)Man(a1-3)]Man(b1-4)GlcNAc(b1-4)[Fuc(a1-6)]GlcNAc
# Outline: as §1
# [13] = molecular target: Gal(b1-3)GlcNAc(b1-3)Gal(b1-4)GlcNAc(b1-3)Gal(b1-4)GlcNAc(b1-2)[Gal(b1-3)GlcNAc(b1-3)Gal(b1-4)GlcNAc(b1-3)Gal(b1-4)GlcNAc(b1-6)]Man(a1-6)[Gal(b1-3)GlcNAc(b1-3)Gal(b1-4)GlcNAc(b1-3)Gal(b1-4)GlcNAc(b1-2)Man(a1-3)]Man(b1-4)GlcNAc(b1-4)[Fuc(a1-6)]GlcNAc
# Outline: as §1
# [14] = molecular target: Gal(b1-3)GlcNAc(b1-6)GalNAc
# Outline: as §1
# [15] = molecular target: Gal(b1-3)[GlcNAc(b1-6)]GalNAc
# Outline: as §1
# [16] = molecular target: Gal(b1-3)[Neu5Ac(a2-6)]GalNAc
# Outline: as §1
# [17] = molecular target: Gal(b1-3)[Neu5Ac(b2-6)]GalNAc
# Outline: as §1
# [18] = molecular target: Gal(b1-4)GlcNAc(b1-2)[Gal(b1-4)GlcNAc(b1-4)]Man(a1-3)[Gal(b1-4)GlcNAc(b1-2)[Gal(b1-4)GlcNAc(b1-6)]Man(a1-6)]Man(b1-4)GlcNAc(b1-4)GlcNAc
# Outline: as §1
# [19] = molecular target: Gal(b1-4)GlcNAc(b1-2)[Gal(b1-4)GlcNAc(b1-4)]Man(a1-3)[GlcNAc(b1-4)][Gal(b1-4)GlcNAc(b1-2)Man(a1-6)]Man(b1-4)GlcNAc(b1-4)GlcNAc
# Outline: as §1
# [20] = molecular target: Gal(b1-4)GlcNAc(b1-3)Gal(b1-4)GlcNAc(b1-2)Man(a1-3)[Gal(b1-4)GlcNAc(b1-3)Gal(b1-4)GlcNAc(b1-2)Man(a1-6)]Man(b1-4)GlcNAc(b1-4)GlcNAc
# Outline: as §1
# [21] = molecular target: Gal(b1-4)GlcNAc(b1-3)Gal(b1-4)GlcNAc(b1-2)Man(a1-3)[Gal(b1-4)GlcNAc(b1-3)Gal(b1-4)GlcNAc(b1-2)Man(a1-6)]Man(b1-4)GlcNAc(b1-4)[Fuc(a1-6)]GlcNAc
# Outline: as §1
# [22] = molecular target: Gal(b1-4)GlcNAc(b1-3)Gal(b1-4)GlcNAc(b1-2)[Gal(b1-4)GlcNAc(b1-3)Gal(b1-4)GlcNAc(b1-6)]Man(a1-6)[Gal(b1-4)GlcNAc(b1-3)Gal(b1-4)GlcNAc(b1-2)Man(a1-3)]Man(b1-4)GlcNAc(b1-4)[Fuc(a1-6)]GlcNAc
# Outline: as §1
# [23] = molecular target: Gal(b1-4)GlcNAc(b1-3)Gal(b1-4)GlcNAc(b1-3)GalNAc
# Outline: as §1
# [24] = molecular target: Gal(b1-4)GlcNAc(b1-6)[Gal(b1-3)]GalNAc
# Outline: as §1
binder,measurement,setting,value
B1,glycan array binding signal (z-score),[1],-0.291
same,glycan array binding signal (z-score),[2],0.111
same,glycan array binding signal (z-score),[3],0.383
same,glycan array binding signal (z-score),[4],-0.608
same,glycan array binding signal (z-score),[5],1.32
same,glycan array binding signal (z-score),Fuc(a1-2)Gal6S(b1-4)Glc,-0.647
same,glycan array binding signal (z-score),[6],-0.485
same,glycan array binding signal (z-score),[7],0.152
same,glycan array binding signal (z-score),[8],0.024
same,glycan array binding signal (z-score),[9],0.035
same,glycan array binding signal (z-score),Gal(b1-3)Gal(b1-4)GlcNAc,0.416
same,glycan array binding signal (z-score),[10],13.5
same,glycan array binding signal (z-score),[11],-0.654
same,glycan array binding signal (z-score),[12],2.25
same,glycan array binding signal (z-score),[13],3.43
same,glycan array binding signal (z-score),[14],0.494
same,glycan array binding signal (z-score),[15],-0.334
same,glycan array binding signal (z-score),[16],0.3
same,glycan array binding signal (z-score),[17],-0.046
same,glycan array binding signal (z-score),[18],-0.809
same,glycan array binding signal (z-score),[19],0.833
same,glycan array binding signal (z-score),[20],4.81
same,glycan array binding signal (z-score),[21],1.2
same,glycan array binding signal (z-score),[22],2.87
same,glycan array binding signal (z-score),[23],2.15
same,glycan array binding signal (z-score),[24],0.095
